# The panel holds about 83,000 compounds, 20% with a hit somewhere; the sample as a whole holds those more often.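 Negative percent growth values reflect cell death: -40 means 40% of the cells present at the start died, and -100 means all died.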 Unmarked numbers belong to inactive results. Calls of active or inactive are those of the source. The calls were made as follows: active = growth percent below 10; inactive = the rest.
# Columns and labels:
# Experiment in all cases: NCI-60 one-dose screen, 48 h (100 = growth as untreated, 0 = no growth, -100 = all killed)
# Settings in all cases: 10 µM unless noted
# SK-MEL-2 melanoma = tested on: SK-MEL-2 melanoma
# EKVX NSCLC = tested on: EKVX NSCLC
# SN12C renal = tested on: SN12C renal
# UO-31 renal = tested on: UO-31 renal
# TK-10 renal = tested on: TK-10 renal
# ACHN renal = tested on: ACHN renal
# CAKI-1 renal = tested on: CAKI-1 renal
# A498 renal = tested on: A498 renal
# CCRF-CEM leukemia = tested on: CCRF-CEM leukemia
# MOLT-4 leukemia = tested on: MOLT-4 leukemia
# SR leukemia = tested on: SR leukemia
# RPMI-8226 leukemia = tested on: RPMI-8226 leukemia
# OVCAR-8 ovarian = tested on: OVCAR-8 ovarian
# OVCAR-5 ovarian = tested on: OVCAR-5 ovarian
# OVCAR-4 ovarian = tested on: OVCAR-4 ovarian
# SK-OV-3 ovarian = tested on: SK-OV-3 ovarian
# IGROV1 ovarian = tested on: IGROV1 ovarian
# OVCAR-3 ovarian = tested on: OVCAR-3 ovarian
# NCI/ADR-RES ovarian = tested on: NCI/ADR-RES ovarian
# HS 578T breast = tested on: HS 578T breast
Structure (SMILES),growth (SK-MEL-2 melanoma),growth (EKVX NSCLC),growth (SN12C renal),growth (UO-31 renal),growth (TK-10 renal),growth (ACHN renal),growth (CAKI-1 renal),growth (A498 renal),growth (CCRF-CEM leukemia),growth (MOLT-4 leukemia),growth (SR leukemia),growth (RPMI-8226 leukemia),growth (OVCAR-8 ovarian),growth (OVCAR-5 ovarian),growth (OVCAR-4 ovarian),growth (SK-OV-3 ovarian),growth (IGROV1 ovarian),growth (OVCAR-3 ovarian),growth (NCI/ADR-RES ovarian),growth (HS 578T breast)
CCNC(=O)Oc1ccc(/C(=C(/C)Cc2ccc(OC)cc2)c2ccc(OCCN3CCCCCC3)cc2)cc1,87%,71.3%,69.2%,52.9%,84.2%,94.2%,82.5%,70.5%,41.6%,35.2%,-51.7% (active),20.3%,75.4%,94.8%,87.9%,87.7%,78%,59.5%,76.7%,–
Cc1ccc2nc(Cl)c(Cn3nnnc3SCc3ccccc3)cc2c1,96.6%,80.7%,92.8%,69.6%,97.9%,91.8%,72.1%,74.5%,93.9%,97.8%,80%,93.1%,97.3%,94.3%,–,97.7%,95.4%,105%,86.1%,83.1%
COc1cccc(/C=C/C(=O)c2cc3c(N)c(C(=O)Nc4cccc(Cl)c4C)sc3nc2C)c1,-17.3% (active),39.8%,-22.7% (active),-43.4% (active),-18% (active),6.8% (active),-47.4% (active),-13.2% (active),7.19% (active),14.3%,7.93% (active),-32.6% (active),-33.4% (active),7.92% (active),38.1%,14.7%,–,-60.5% (active),-3.64% (active),4.67% (active)
O=C1NC(=O)c2c1c1c3ccccc3[nH]c1c1oc3ccc(F)cc3c21,89.4%,56.4%,74.6%,25%,70.6%,43.2%,41.2%,-6.99% (active),73.6%,76.2%,31.5%,74.5%,91.6%,84.1%,57.8%,84%,–,83.1%,79.1%,82.2%
O=C(O)c1cn(C2CC2)c2cc(N3CCN(C(=O)N/N=C/c4ccccc4)CC3)c(F)cc2c1=O,98.7%,101%,112%,74%,96.5%,101%,93.3%,109%,96.9%,85.4%,54.4%,104%,96.3%,110%,–,95.8%,102%,102%,97.4%,105%
CC[C@H](C)[C@H](NC(=O)[C@H](CCCNC(=N)N)NC(=O)[C@H](Cc1c[nH]c2ccccc12)NC(=O)[C@@H](NC(=O)[C@H](CCCCN)NC(=O)[C@H](CCCCN)NC(=O)[C@@H](NC(=O)[C@@H](NC(=O)[C@@H](NC(=O)[C@H](CCCCN)NC(=O)[C@H](Cc1ccccc1)NC(=O)[C@H](CCCCN)NC(=O)[C@H](CCCCN)NC(=O)[C@H](Cc1ccccc1)NC(=O)[C@@H](NC(=O)[C@@H](N)CCCCN)[C@@H](C)CC)[C@@H](C)O)[C@@H](C)CC)[C@@H](C)CC)C(C)C)C(=O)N[C@@H](Cc1ccccc1)C(=O)NCC(=O)N[C@@H](CCCNC(=N)N)C(=O)N[C@@H](Cc1ccccc1)C(N)=O,-37.5% (active),-71% (active),-56.1% (active),-68.2% (active),-69.4% (active),-54.7% (active),-52.2% (active),-40.9% (active),17.6%,29%,1.72% (active),-18% (active),0.804% (active),-46.1% (active),–,13.9%,-25.8% (active),-23.8% (active),-11.9% (active),-21.3% (active)
Cc1cccc(-n2c(C)nc3ccc(N4CCCNC4=O)cc3c2=O)c1,106%,99.5%,98%,88.7%,104%,111%,99.8%,90.1%,106%,110%,98%,104%,99.5%,112%,–,114%,111%,107%,103%,111%
CC12CCC(/C(=C/NNc3ccc([N+](=O)[O-])cc3[N+](=O)[O-])C1=O)C2(C)C (stereo not given),38.4%,90.8%,73.1%,55.2%,96.8%,34.3%,46.8%,88.5%,47.4%,41.3%,56.5%,73.8%,72.7%,74.5%,74.2%,89.6%,–,87.4%,76.5%,110%
Oc1c(CN2CCCC2)cc(COCc2ccccc2)c2cccnc12,19.2%,31.7%,27.9%,-1.58% (active),10.7%,6.14% (active),10.5%,19.3%,6.37% (active),9.79% (active),12.4%,16.7%,9.92% (active),43.1%,–,-4.92% (active),16.4%,18.1%,-7.48% (active),64.5%
COc1ccc(-c2ccc(=O)oc2C#Cc2cc(OC)c(OC)c(OC)c2)cc1O,29.6%,30.3%,21.2%,40.5%,52.5%,52%,-15.6% (active),-0.779% (active),5.26% (active),18.4%,7.05% (active),15.3%,20%,46.2%,58.6%,30.7%,–,-67.2% (active),16.4%,-8.91% (active)
Cc1ccc(/C=C2\CN(C(=O)C(Cl)Cl)C/C(=C\c3ccc(C)cc3)C2=O)cc1,-5.43% (active),-48.7% (active),-51.3% (active),-100% (active),-63.1% (active),-97.8% (active),-49.6% (active),-89.3% (active),9.16% (active),0.0942% (active),1.68% (active),-19.3% (active),4.74% (active),-44.6% (active),–,29%,-58.8% (active),-97.8% (active),8.57% (active),9.67% (active)
CCN(CC)CCNC(=O)c1ccc(-c2nc3ccc4[nH]ncc4c3c3c2CCCC3)cc1,60.5%,51%,70.9%,40.3%,47.7%,24.7%,9.09% (active),16.9%,47%,50%,6.02% (active),52.1%,59%,87.3%,76.1%,44.1%,–,78.4%,70.9%,41.6%
NC(=O)c1c(NC(=O)c2ccc(Cl)cc2)sc2c1CCC(=O)C2,99.6%,92.7%,71.8%,40.7%,85.2%,45.6%,18.6%,77%,7.15% (active),46.3%,13.3%,-14.3% (active),61.3%,86.5%,9.18% (active),93%,52.6%,32.6%,87.8%,–
Clc1ccc(-c2nc(-c3c[nH]c4ncccc34)cs2)cc1,72% [100 µM],34.7% [100 µM],62.4% [100 µM],65.7% [100 µM],39.7% [100 µM],66.9% [100 µM],49.4% [100 µM],47.2% [100 µM],109% [100 µM],98.1% [100 µM],85.4% [100 µM],91.4% [100 µM],29.7% [100 µM],73.7% [100 µM],28.3% [100 µM],29.3% [100 µM],72.7% [100 µM],68.7% [100 µM],41.2% [100 µM],–
COc1cc(-c2nc3ccc(C)cc3[nH]2)ccc1OCC(=O)N=Nc1c(O)[nH]c2ccc(Cl)cc12,13%,50.7%,-56.4% (active),86.3%,23.4%,31.4%,-61.8% (active),82.2%,-39.1% (active),-17.9% (active),-32.8% (active),-36.6% (active),-34.7% (active),11.1%,-8% (active),32%,–,-70.2% (active),83.4%,-22.3% (active)

# — PubChem BioAssay (NCI)
